Values joined by “and” are separate entries in the source; they are usually repeats but may differ in a detail not shown here. Equal entries are not always repeated. Inconclusive results are not listed. A call without a number means that no potency is given here. Values without a mark were called inactive. Active and inactive are the calls of the source. Calls follow the shape of the dose curve; as a rule, active = well fitted curve in the direction sought with a large enough effect; inconclusive = small, poorly fitted or top-dose-only effect, or another doubt; inactive = no such curve, though single readings can be large; an effect the other way counts as inactive or inconclusive.
What was measured:
[1] = Viability qHTS for spleen associated tyrosine kinase inhibitor (SYKi) naive MV4-11 cells (AID 1963823); also: nearly all actives have a fitted effect of over 40% in size
Outline: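 CellTiter-Glo luminescence, 10 min room-temperature incubation, gave viability. Cells: naive MV4-11 (500/well), treated 72 hr at 37 C, 5% CO2.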

[2] = Viability qHTS for spleen associated tyrosine kinase inhibitor (SYKi) drug resistant MV4-11 cells (AID 1963824); also: nearly all actives have a fitted effect of over 35% in size
Outline: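 SYK-inhibitor-resistant MV4-11 AML cells were seeded at 500 per well onto compound and cultured 72 hours (37 °C, 5% CO2). CellTiter-Glo was then added, and after 10 min at room temperature, luminescence gave viability.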

[3] = Cellular viability qHTS for adrenocortical cancer (ACC) cell line SW-13 (AID 1963989); settings: SW-13 ACC cells viability, CellTiter-Glo, 48 h; activity (max response): active compounds read low; also: nearly all actives have a fitted effect of over 65% in size;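 as to activity (max response): cells grown in serum-free medium with ITS supplement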
Outline: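 48 h treatment, SW-13 in ITS/DMEM serum-free; doses up to 46 uM; readout CellTiter-Glo luminescence; curve fit four-parameter logistic.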

[4] = Cellular viability qHTS for adrenocortical cancer (ACC) cell line NCI-H295R (AID 1963990); also: nearly all actives have a fitted effect of over 60% in size
Outline: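 Compound titrations (up to 46 uM final) are applied to NCI-H295R cultures for 48 h at 37C. Viable cell number is estimated by CellTiter-Glo signal, normalised to DMSO and doxorubicin controls.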
Potency is read from the fitted curve at half-maximal effect.

Row | SMILES | Potency [1] | Potency [2] | Potency [3] | Potency [4] | activity (max response) [3]
1 | C/C=C(/C)C(=O)O[C@H]1C(C)=C2[C@H]([C@@H]1OC(=O)CCCCCCC)[C@@](C)(OC(C)=O)C[C@H](OC(=O)CCC)[C@@]1(O)[C@H]2OC(=O)[C@@]1(C)O | 25.9 nM (active) and 20.9 nM (active) | 18.4 nM (active) and 3.7 nM (active) | 44.7 nM (active) | 1.78 µM (active) | 
2 | CC(C)(C)NC[C@H](O)c1ccc(O)cc1Cl | inactive | inactive |  | inactive | 9.97%
3 | CC(C)=CC1C(C(=O)OCN2C(=O)C3=C(CCCC3)C2=O)C1(C)C (stereo not given) | inactive | inactive |  | inactive | -13.2%
4 | CCCN1CCO[C@@H]2c3cc(O)ccc3OC[C@H]21 | inactive | inactive |  | inactive | 7.73%
5 | Clc1ccc(COC(Cn2ccnc2)c2ccc(Cl)cc2Cl)cc1 (stereo not given) | 8330 nM (active) | 8330 nM (active) | 25100 nM (active) | 22.4 µM (active) | 
6 | CC1OC(C)OC(C)O1 (stereo not given) | inactive | inactive |  | inactive | 14%
7 | CCOP(=S)(OCC)Oc1cc(C)nc(C(C)C)n1 | inactive | inactive |  | inactive | 8.98%
8 | COP(=O)(OC)C(O)C(Cl)(Cl)Cl (stereo not given) | inactive | inactive |  | inactive | 6.64%
9 | COc1cc(C)[nH]c(=O)c1CNC(=O)c1c(C)n([C@H](C)C2CCOCC2)c2ccccc12 | inactive | inactive |  | inactive | 8.24%
10 | CC(C(=O)c1ccccc1)N(C)C (stereo not given) | inactive | inactive |  | inactive | 8.81%
11 | COc1cc(C[C@@H](C)N)c(OC)cc1C | inactive | inactive |  | inactive | -18.7%
12 | COc1ccc(OC)c(CC(C)N)c1 (stereo not given) | inactive | inactive |  | inactive | -20.2%
13 | C[C@@H]1O[C@@H](O[C@@H]2C=C3CC[C@@H]4[C@H](CC[C@]5(C)[C@@H](c6ccc(=O)oc6)CC[C@]45O)[C@@]3(C)CC2)[C@H](O)[C@H](O)[C@H]1O | 6 nM (active) | 7.5 nM (active) | 11.2 nM (active) and 7.3 nM (active) | 11.2 nM (active) and 7.3 nM (active) | 
14 | CCC1(c2ccccc2)C(=O)N(COC)C(=O)N(COC)C1=O | inactive | inactive |  | inactive | -1.61%
15 | ClCCN1CCCC1 | inactive | inactive |  | inactive | 12.8%
16 | CCN(CC)CCOC(=O)C(C)(c1ccccc1)c1ccccc1 | inactive | inactive |  | inactive | -13.3%
17 | CC(C)(C)c1ccc(O)cc1 | inactive | inactive |  | inactive | 9.89%
18 | CO/C1=C/C(C)=C\[C@@H](C)[C@@H](O)[C@@H](C)C/C(C)=C\C=C/[C@H](OC)[C@@H]([C@@H](C)[C@@H](O)[C@H](C)[C@@]2(O)C[C@@H](O)[C@H](C)[C@@H](C(C)C)O2)OC1=O | 22.1 nM (active) | 22.1 nM (active) | 245 nM (active) | 0.0435 µM (active) | 
19 | CC(=O)OC[C@H]1O[C@@H]([S-])[C@H](OC(C)=O)[C@@H](OC(C)=O)[C@@H]1OC(C)=O.CC[PH+](CC)CC.[Au] | 209 nM (active) | 235 nM (active) | 708 nM (active) | 0.631 µM (active) | 
20 | COc1cc2c(cc1F)C(c1ccccc1Cl)=Nc1c(n[nH]c1C)N2 | 517 nM (active) | 1480 nM (active) |  | inactive | -18.7%

From PubChem BioAssay (NCATS)
